The list is not random: actives were taken first. Their share in the collection is about 2.9%.
CRFR2-BP antag – CRF-BP/CRF-R2 complex antagonism; HEK293 CRF-R2/CRF-BP, CRF-induced calcium fluorescence; inhibition, % at 11.8 µM; 350,000 tested, 0.59% active; AID 588475;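 active = inhibition of the ligand-induced calcium signal above about 50% at the single tested concentration, limit read from the data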
MEKK2mut PB1 HTS – signal of MEK5 binding to mutant human MEKK2 PB1 domain; bead flow cytometry, Alexa488-MEK5 binding to MEKK2 mutant; percent response, % at 10 µM; 290,000 tested, 0.35% active; in the data active = percent response above about 24%, passing the limit was not always enough
ABCB6 inh MLPCN – blocks the human ABCB6 transporter; AID 602162; 360,000 tested, 0.19% active; fluorescence ratio to DMSO, % at 10 µM; K562-ABCB6 porphyrin accumulation, flow cytometry, 1 h; hits give low values; Q9NP58;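 active = fluorescence ratio to DMSO below 75%, the collection mean minus 3 SD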;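 also: signal is porphyrin accumulated inside mitochondria; 100% equals median channel fluorescence of DMSO control wells; lower ratio means ABCB6 inhibition with less porphyrin fluorescence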
CRFR2-BP ag – CRF-BP/CRF-R2 complex agonism | HEK293 CRF-R2/CRF-BP, calcium dye fluorescence (FLIPR); percent of saturating CRF peptide response | 350,000 tested, 0.46% active | activation, % at 13.2 µM | AID 588473;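 active = activation of at least 50%, plus an integration ratio under a set limit after plate pattern correction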;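 also: plate controls were neutral control wells without compound for no effect and CRF at EC100 for full effect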
MEKK3 PB1 HTS – MEKK3-MEK5 PB1 interaction, increase or decrease. Q99759. bead-based flow cytometry, Alexa488-MEK5 binding to MEKK3; actives lie on both sides; 0 = blocked by unlabeled MEK5, 100 = vehicle. binding response (% of control), % at 10 µM. 290,000 tested, 1.4% active. AID 1529;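 active = binding response more than 3 SD above or below the average of its plate-row segment, actives on both sides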;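 also: Alexa488 bead fluorescence after subtracting the streptavidin-only scavenger bead signal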
Target sequence (Q99759 whole entry, looked up): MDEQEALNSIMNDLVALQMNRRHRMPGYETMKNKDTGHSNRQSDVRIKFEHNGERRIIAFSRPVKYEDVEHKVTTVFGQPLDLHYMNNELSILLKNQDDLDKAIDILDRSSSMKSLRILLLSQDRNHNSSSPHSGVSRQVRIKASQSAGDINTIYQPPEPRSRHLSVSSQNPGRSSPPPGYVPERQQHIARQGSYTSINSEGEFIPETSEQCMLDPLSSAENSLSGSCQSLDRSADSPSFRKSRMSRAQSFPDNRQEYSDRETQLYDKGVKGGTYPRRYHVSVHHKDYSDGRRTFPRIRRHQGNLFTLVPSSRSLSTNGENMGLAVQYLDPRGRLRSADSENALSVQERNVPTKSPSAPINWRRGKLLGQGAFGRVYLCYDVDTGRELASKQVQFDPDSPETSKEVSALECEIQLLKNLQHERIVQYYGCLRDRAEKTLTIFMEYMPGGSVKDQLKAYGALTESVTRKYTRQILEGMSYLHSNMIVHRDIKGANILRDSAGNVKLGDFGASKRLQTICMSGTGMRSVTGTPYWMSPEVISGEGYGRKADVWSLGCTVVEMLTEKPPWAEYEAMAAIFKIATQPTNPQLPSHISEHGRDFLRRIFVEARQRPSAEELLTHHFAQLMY
MEKK2wt PB1 HTS – raises or lowers MEK5 binding to wildtype human MEKK2 PB1 domain. bead flow cytometry, Alexa488-MEK5 binding to MEKK2 WT; actives lie on both sides. binding response (% of control), % at 10 µM. AID 1531. 290,000 tested, 1.1% active. Q9Y2U5; in the data active = binding response below about 67% or above about 130%
ABCB6 blocker 1 – inhibitors of human ABC transporter ABCB6. shares compounds with ABCB6 inh MLPCN. K562-ABCB6 porphyrin accumulation, flow cytometry, 1 h; hits give low values. ratio response (% of DMSO), % at 10 µM. 700 tested, under 10 active. AID 602430;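 active = repeat-averaged ratio response below 75% of DMSO, the collection mean minus 3 SD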;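 also: median porphyrin fluorescence at 575 nm with 488 nm excitation from mitochondria; lower ratio means less porphyrin signal so ABCB6 inhibition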
* marks the source's active call; other numbers are inactive results; nt = not tested or not shown.

SMILES	CRFR2-BP antag	MEKK2mut PB1 HTS	ABCB6 inh MLPCN	CRFR2-BP ag	MEKK3 PB1 HTS	MEKK2wt PB1 HTS	ABCB6 blocker 1
O=C(CSc1nc2ccccc2[nH]1)N=Nc1c(O)[nH]c2ccccc12	-29	9	96	-3	96	103	nt
COc1cc(NC(=O)c2ccc(NC3=NC4CS(=O)(=O)CC4S3)cc2)cc(OC)c1OC (stereo not given)	31	-8	96	-3	99	97	nt
Cc1ncc([N+](=O)[O-])n1CC(=O)Nc1cc(Cl)ccc1Cl	20	4	10*	-2	103	103	98
Cc1cc(C(=O)COc2ccc(Br)cc2F)c(C)n1CC1CCCO1 (stereo not given)	17	nt	71*	-2	nt	nt	97
COc1ccc(OC)c(Nc2ncnc3c2cnn3-c2ccccc2)c1	-5	2	71*	1	101	101	101
NS(=O)(=O)c1ccc(NC(=O)CN2CCc3ccccc3C2)cc1	5	0	73*	-1	102	103	99
CC1(C(=O)NS(=O)(=O)c2ccc(C#N)cc2)CCN1C(=O)Cc1cccc2ccccc12 (stereo not given)	nt	nt	65*	nt	nt	nt	99
CCOC(=O)C1=C(C)NC(C)=C(C(=O)OCC)C1C(=O)OCC(=O)N(C)Cc1ccccc1	4	nt	74*	-1	nt	nt	99
CCc1cc(=O)oc2cc(C)cc(OCC(=O)NC3CCN(Cc4ccccc4)CC3)c12	2	2	97	0	100	108	nt
CSc1ccc(C2NC(=O)c3c(sc4c3CCN(C)C4)N2)cc1 (stereo not given)	-76	nt	117	45	nt	nt	nt
O=C(NCc1ccco1)c1c2c(nc3ccccc13)CCC2	21	nt	74*	1	nt	nt	101
Cc1cccc(NC(=O)C2CCN(S(=O)(=O)c3c(C)noc3/C=C/c3ccco3)CC2)n1	-16	-1	51*	12	99	104	98
Cc1cnc(C(=O)Nc2nnc(C)s2)cn1	-7	3	98	0	105	107	nt
CC1Cc2ccccc2N1C1=NS(=O)(=O)c2ccccc21 (stereo not given)	30	-3	73*	0	100	97	102
Clc1cccc(CSc2nnc(-c3ccccn3)n2Cc2ccco2)c1	12	1	101	-1	107	104	nt
CCCCCN(C(=O)CCC(=O)OCC(=O)c1ccc(CCC)cc1)c1c(N)n(CCCC)c(=O)[nH]c1=O	17	nt	73*	1	nt	nt	98
CS(=O)(=O)Nc1cccc(NC(=O)C2Cc3c(-c4cccc(C(N)=O)c4)ccnc3O2)c1 (stereo not given)	nt	nt	61*	nt	nt	nt	100
CN(C)S(=O)(=O)c1ccc2c(c1)C(=O)c1cc(S(=O)(=O)N(C)C)ccc1CC2	9	nt	94	0	nt	nt	nt
COc1ccc(N2CCN(C(=O)c3cc(-c4ccc(F)cc4)[nH]c3C)CC2)cc1	-27	4	71*	0	97	97	101
O=C(CSc1ccc2nnc(-c3cccnc3)n2n1)Nc1ccc(F)cc1	7	2	95	0	101	103	nt
CN(C)Cc1c(C(=O)N/N=C/c2ccco2)nnn1-c1nonc1N	4	-2	97	-1	104	101	nt
COC(=O)[C@@H]1C[C@@]2(O)[C@H](O)[C@H](O)[C@H](O)C[C@H]2N1Cc1ccc(C(F)(F)F)cc1	-12	7	72*	0	77	80	100
COCCCNC(=O)CCc1nnc2ccc(N3CCC(C)CC3)nn12	-3	3	94	-2	103	105	102
COc1ccc(OC)c(/C=N/NC(=O)C(=O)N2CCCCCC2)c1	-24	8	92	0	105	114	nt
Cc1ccccc1N1C(=O)[C@@H]2Cc3ccccc3CN2C1=O	2	4	68*	0	111	106	98
SMILES	CRFR2-BP antag	MEKK2mut PB1 HTS	ABCB6 inh MLPCN	CRFR2-BP ag	MEKK3 PB1 HTS	MEKK2wt PB1 HTS	ABCB6 blocker 1
Cc1nc2ccccc2nc1OCc1ccccc1	-7	2	95	1	91	101	nt
O=C(c1cccc(S(=O)(=O)N2CCCC2)c1)N1CCOCC1	5	nt	93	0	nt	nt	nt
COc1ccc(NC(=O)C2Cc3c(-c4cccc(C(N)=O)c4)ccnc3O2)cc1OC (stereo not given)	nt	nt	96	nt	nt	nt	98
CC(=O)Nc1ccc(NC(=O)CSC2=NS(=O)(=O)c3cc(Cl)ccc3N2)cc1	-1	nt	56*	0	nt	nt	100
O=C(COc1ccc2c(c1)oc(=O)c1ccccc12)NCC1CCC(C(=O)O)CC1 (stereo not given)	-10	5	103	-1	104	107	nt
Cn1nc(-c2ccccc2)c(CO)c1Oc1ccc(F)cc1	13	-2	69*	-4	109	97	104
Cc1ccccc1S(=O)(=O)NC(=O)C1(C)CCN1C(=O)CCc1ccc(Cl)cc1Cl (stereo not given)	nt	nt	97	nt	nt	nt	97
COc1ccc(NC(=O)c2cccc(S(=O)(=O)N3CCCCC3)c2)c(OC)c1	-3	1	13*	-3	100	97	98
CCCNC(=O)Cn1c(=O)/c(=C/c2ccc(-c3cccc([N+](=O)[O-])c3)o2)s/c1=C\C(=O)C(C)(C)C	-51	nt	112	32	nt	nt	nt
Cc1cc(C)cc(NC(=O)c2cc3c(=O)n4ccccc4nc3s2)c1	14	0	91	-1	99	96	97
Cc1ccc(S(=O)(=O)CCC#N)cc1	5	-6	19*	-1	94	89	97
Cc1cccc(NS(=O)(=O)c2csc(C(N)=O)c2)c1C	5	1	93	0	97	97	nt
CSc1ccccc1NC(=O)c1cc2c(=O)n3ccccc3nc2s1	-13	-3	102	-1	99	100	101
Cc1ccc(S(=O)(=O)C2(C(=O)N3CCN(c4ccccc4F)CC3)CC2)cc1	-4	2	72*	-3	101	95	101
Cc1cc(C)cc(CC(=O)N2CCC2(C)C(=O)NS(=O)(=O)c2ccc(Br)cc2)c1 (stereo not given)	nt	nt	96	nt	nt	nt	100
COc1ccccc1CNC(=O)COC(=O)COc1ccccc1F	2	nt	74*	-1	nt	nt	99
O=C(c1ccc(Cn2cc(Br)cn2)cc1)N1N=C(C(F)F)CC1(O)C(F)F (stereo not given)	-60	-4	100	14	87	87	nt
COc1cc(-c2nnc(CSc3nnc(Nc4ccc(C(C)C)cc4)s3)o2)cc(OC)c1OC	-48	-1	74*	3	108	99	99
CC(C)CN(C(=O)CCC(=O)OCC(=O)N(C)c1ccccc1)c1c(N)n(CC(C)C)c(=O)[nH]c1=O	2	nt	100	0	nt	nt	102
